MCL1-BIM inh = disrupts human MCL1 binding to BIM-BH3 peptide | inhibition, % at 10.9 µM | AID 2057 | Q07820 | 320,000 compounds, 0.68% hits | GST-MCL1 / FITC-Bim-BH3 fluorescence polarization;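 active = inhibition above the mean inhibition of all tested compounds plus 3 SD, set per campaign, cut at about 40% in these data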;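 note: 0% = DMSO wells and 100% = unlabeled Bim-BH3 peptide control; higher means more loss of mP so more displacement of Bim peptide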
MEX-5 binding = C. elegans MEX-5 TCR-2 RNA binding activity | Q9XUB2 | MEX-5/FITC-TCR2 RNA binding, fluorescence polarization; hits give low values | activity score (negative = inhibition of binding), % at 10 µM | 300,000 compounds, 0.38% hits | AID 1832;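 active = inhibition past about -25% in most replicates, and total fluorescence under double the plate's negative control median, limit read from the data; inconclusive = replicates evenly split on the limit, or fluorescence at least double controls; inactive = too little inhibition in most replicates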;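 note: 0% = DMSO and -100% = 5 µM competing unlabeled TCR2 RNA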
Target sequence (Q9XUB2 whole entry, looked up): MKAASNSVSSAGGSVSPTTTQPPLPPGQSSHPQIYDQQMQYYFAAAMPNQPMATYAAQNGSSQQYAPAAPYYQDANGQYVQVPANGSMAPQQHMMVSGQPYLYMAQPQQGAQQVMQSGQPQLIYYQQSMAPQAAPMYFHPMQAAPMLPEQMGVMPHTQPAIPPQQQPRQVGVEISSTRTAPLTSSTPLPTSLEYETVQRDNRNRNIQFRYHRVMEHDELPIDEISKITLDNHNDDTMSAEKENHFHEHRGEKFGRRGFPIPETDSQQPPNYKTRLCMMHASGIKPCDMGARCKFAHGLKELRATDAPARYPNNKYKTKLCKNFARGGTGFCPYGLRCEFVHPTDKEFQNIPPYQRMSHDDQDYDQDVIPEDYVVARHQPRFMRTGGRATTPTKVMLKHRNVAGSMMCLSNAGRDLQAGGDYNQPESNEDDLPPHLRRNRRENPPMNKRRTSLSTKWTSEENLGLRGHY
GLD-1 TGE inh = GLD-1-TGE RNA interaction inhibition (C. elegans); Q17339; purified GLD-1 + fluorescein TGE RNA, fluorescence polarization; inhibition, % at 5.96 µM; 320,000 compounds, 0.44% hits; AID 2280;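 active = percent inhibition above a per-plate cutoff, the plate mean of test compounds plus 3 SD, cut at about 30% in these data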;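 note: 0% = DMSO wells with GLD-1 and probe and 100% = wells lacking GLD-1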
E coli Lon inh = E. coli protease La inhibition; P0A9M0; purified E. coli Lon protease, fluorescence polarization; inhibition, % at 7.94 µM; 360,000 compounds, 0.42% hits; in the data active = inhibition above about 13%, passing the limit was not always enough;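 note: 0% = enzyme with probe and DMSO and 100% = no enzyme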
EBV gp42 block = EBV gp42 inhibition; Fluorescence polarization binding assay, mP read-out; inhibition, % (tested at 21.74 µM); 220,000 compounds, 0.42% hits; AID 1085; in the data active = inhibition above about 50%
BCLXL inh = blocks human Bcl-xL binding to Bim BH3 peptide; inhibition, % at 10.9 µM; Q07817; GST-Bcl-xL / FITC-Bim BH3 peptide fluorescence polarization; 320,000 compounds, 0.7% hits;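 active = inhibition above the mean of all tested compounds plus 3 SD, cutoff set per campaign, cut at about 30% in these data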;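 note: 0% = DMSO wells and 100% = unlabeled Bim-BH3 peptide competitor; inhibitors lower millipolarization by displacing the labeled peptide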
E coli Lon conf = confirmation of E. coli Lon protease inhibitors | 1,400 compounds, 31% hits | purified E. coli Lon, fluorescence polarization | shares compounds with E coli Lon inh | inhibition, % at 7.94 µM | AID 602230; in the data active = inhibition above about 16%;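 note: 0% = enzyme with probe and DMSO and 100% = no enzyme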
* = called active by the depositor; ? = inconclusive; . = no result given; + = active, no number. In the library only some 1.4% were active in any assay of this set; here they are far more common.

SMILES	MCL1-BIM inh	MEX-5 binding	GLD-1 TGE inh	E coli Lon inh	EBV gp42 block	BCLXL inh	E coli Lon conf
O=[N+]([O-])c1ccc(N2CCOCC2)c(S(=O)(=O)N2CCOCC2)c1	7	0	-6	2	9	1	.
Cc1cc(C)c(C(=O)CN2C(=O)NC3(CCCCCC3)C2=O)cc1C	0	0	6	-8	6	0	.
Cc1ccc(S(=O)(=O)NCc2ccc3c(c2)cc(C)n3C)cc1	15	4	25	16*	-2	15	-2
Cc1cc(=O)n(CC(=O)NCCN2CCOCC2)c2c1c(C)nn2-c1ccccc1	3	2	0	17*	.	2	-1
COc1ccccc1CCNC(=O)C(=O)NCC1OCCN1S(=O)(=O)c1ccc(Cl)cc1 (centres undefined)	4	0	6	16*	.	5	-5
Cn1cnc(S(=O)(=O)NC2CCN(Cc3c(F)cccc3Cl)CC2)c1	6	-2	9	-7	.	7	.
C1=C(c2ccc(-c3ccccc3)cc2)Nc2ncnn2C1c1ccco1 (centres undefined)	.	.	.	+	150*	.	70*
O=C(NCc1nnc(SCC(=O)N2CCCC2)o1)c1cccc(C(F)(F)F)c1	-2	0	2	-1	.	4	.
COc1cccc(Nc2ccccc2C(=O)O)c1	8	2	5	6	-8	5	.
CCc1ccc(OCC(=O)NNC(=O)c2ccc(NC(=O)C3CC3)cc2)cc1	6	0	1	-6	.	1	.
COc1ccc(C2=CC(c3sccc3C)n3nnnc3N2)cc1 (centres undefined)	17	-15	3	0	-25	13	.
COc1ccc(NC(=O)C2(C)Cc3c(-c4cccc(NC(C)=O)c4)ccnc3O2)cn1 (centres undefined)	.	.	.	28*	.	.	2
COC(=O)c1ccc(-c2nc(CN3CCN(C(=O)c4ccco4)CC3)c(C)o2)cc1	.	.	.	15*	.	.	-2
CN(C(=O)C(=O)c1cn(CC(=O)N2CCCC2)c2ccccc12)C1CCCCC1	1	-1	3	39*	.	7	-12
CCCCNC(=O)c1cc(-c2ccc(OC)cc2)on1	1	3	7	23*	-19	-2	-6
O=C1O[C@@H](c2ccccc2)C[C@@H](O)[C@H](O)CCCCc2ccccc21	.	.	.	2	.	.	.
Cc1c(C)c(C)c(S(=O)(=O)n2[nH]c(=O)c(CCO)c2C)c(C)c1C	0	-1	6	5	-18	4	.
O=C(c1ccc([N+](=O)[O-])cc1)N1CCC(n2nnc3cc(F)ccc32)CC1	3	3	2	-4	-1	5	.
Cc1cccc(NC2=C(NCCO)C(=O)c3ccccc3C2=O)c1	3	-2	0	-6	-9	4	.
CCCc1nn(C)c(C(=O)Nc2cccc(Cl)c2)c1Cl	-6	1	-5	30*	-7	-3	2
COCCNC(=S)NNC(=O)c1cc(-c2cccnc2)nc2ccccc12	.	1	.	-5	.	.	.
CC(=O)Nc1ccc(NC2=CC(=O)c3ccccc3C2=O)cc1	2	-1	1	2	.	11	.
Cc1ccc(-c2[nH]c3cc(C(N)=O)ccc3c(=O)c2O)cc1	6	-70*	1	76*	-14	9	46*
Cc1ccc(C(NC(=O)C2CCN(CCOc3ccccc3)CC2)c2ccccn2)cc1 (centres undefined)	.	.	.	15*	.	.	-3
O=C1C=CC(=O)c2c(O)c(N3CCN(CCO)CC3)c(Cl)c(O)c21	.	.	.	172*	.	.	96*
SMILES	MCL1-BIM inh	MEX-5 binding	GLD-1 TGE inh	E coli Lon inh	EBV gp42 block	BCLXL inh	E coli Lon conf
CC(=O)c1ccc(NC(=O)CN2C(=O)NC3(CCc4ccccc43)C2=O)cc1 (centres undefined)	.	.	1	19*	.	.	-1
Cn1c(NC2CCCCC2)cc(=O)n(C)c1=O	-1	-3	-2	27*	.	5	-8
COc1ccc(OC)c(NC(=S)NCc2cccs2)c1	12	3	4	0	-9	6	.
CCOC(=O)C1=C[C@@H](C2CCCC2)N(S(=O)(=O)c2ccc([N+](=O)[O-])cc2)[C@H]1c1ccccc1	.	.	.	5	.	.	.
O=C(c1ccccc1Cl)N(Cc1ccc(Cl)c(Cl)c1)N1C(=O)CCCC1=O	8	-1	0	18*	12	2	5
COCCn1c(SCC(=O)c2cc(C)n(C)c2C)nc2ccccc2c1=O	2	-1	6	15*	8	5	4
CCOc1cccc(C(=O)NC(=S)Nc2cccnc2)c1	10	2	0	2	-5	9	.
